About 83,000 compounds went through this panel and 20% of them were active in at least one assay; those are over-represented in the sample as a whole.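 Method: cells in 96-well plates; compound added at one concentration; 48 h incubation; percent growth measured; values under 10 scored active.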 Values without a mark were called inactive. Activity calls are given as the source filed them.
Columns and labels:
Assay in all cases: NCI-60 one-dose screen, 48 h (100 = growth as untreated, 0 = no growth, -100 = all killed)
Settings in all cases: 10 µM unless noted
SK-MEL-2 melanoma = system: SK-MEL-2 melanoma
EKVX NSCLC = system: EKVX NSCLC
SN12C renal = system: SN12C renal
UO-31 renal = system: UO-31 renal
TK-10 renal = system: TK-10 renal
ACHN renal = system: ACHN renal
A498 renal = system: A498 renal
CCRF-CEM leukemia = system: CCRF-CEM leukemia
MOLT-4 leukemia = system: MOLT-4 leukemia
SR leukemia = system: SR leukemia
RPMI-8226 leukemia = system: RPMI-8226 leukemia
OVCAR-8 ovarian = system: OVCAR-8 ovarian
OVCAR-5 ovarian = system: OVCAR-5 ovarian
OVCAR-4 ovarian = system: OVCAR-4 ovarian
SK-OV-3 ovarian = system: SK-OV-3 ovarian
IGROV1 ovarian = system: IGROV1 ovarian
OVCAR-3 ovarian = system: OVCAR-3 ovarian
HS 578T breast = system: HS 578T breast
NCI/ADR-RES ovarian = system: NCI/ADR-RES ovarian
T-47D breast = system: T-47D breast

| SMILES | growth (SK-MEL-2 melanoma) [%] | growth (EKVX NSCLC) [%] | growth (SN12C renal) | growth (UO-31 renal) | growth (TK-10 renal) | growth (ACHN renal) | growth (A498 renal) | growth (CCRF-CEM leukemia) | growth (MOLT-4 leukemia) | growth (SR leukemia) | growth (RPMI-8226 leukemia) | growth (OVCAR-8 ovarian) | growth (OVCAR-5 ovarian) [%] | growth (OVCAR-4 ovarian) | growth (SK-OV-3 ovarian) [%] | growth (IGROV1 ovarian) | growth (OVCAR-3 ovarian) | growth (HS 578T breast) | growth (NCI/ADR-RES ovarian) | growth (T-47D breast) |
| --- | --- | --- | --- | --- | --- | --- | --- | --- | --- | --- | --- | --- | --- | --- | --- | --- | --- | --- | --- | --- |
| C/C(=N\NC(=O)c1ccncc1)c1ccc(N)cc1 | 105 | 101 | 97.1% | 89.5% | 103% | 109% | 90.6% | 92% | 92.4% | 85.8% | 97.5% | 101% | 107 | 94.4% | 101 | 97.4% | 105% | 96.8% | 111% | 83.8% |
| COC(=O)c1nc(-c2ccccc2)oc1S(=O)(=O)n1nc(C)cc1N | 80.3 | 87.8 | 58.5% | 51.4% | 73.5% | -86.2% (active) | 99.9% | 9.2% (active) | 14.6% | 3.74% (active) | 53.2% | 95.3% | 103 | 104% | 106 | 61% | 20.4% | 93.6% | 101% | 22.5% |
| COc1ccc2[nH]c(=O)c(/C=C/C(=O)/C=C/c3ccc(O)c(OC)c3)cc2c1 | 78.3 | 59.4 | 4.69% (active) | -70.8% (active) | 61.1% | 49.9% | 89.7% | 3.63% (active) | 21% | 1.27% (active) | -18.5% (active) | 1.42% (active) | 59.4 | 64.3% | 56.5 | 2.67% (active) | -11.2% (active) | 25.5% | 47.9% | 26% |
| O=Cc1[nH]c(Sc2ccccc2)c2ccccc12 | 81.6 | 76.1 | 77.7% | 48.6% | 80.3% | 96.6% | 95.3% | 12.1% | 17% | 59.3% | 7.59% (active) | 68.6% | 87.4 | 58.3% | 83.5 | 88.2% | 50.4% | 64.9% | 69.7% | 44.1% |
| CC(=O)c1ccc(NC(=O)CSc2nnc(-c3cc(-c4ccc(C)cc4)nc4ccccc34)o2)cc1 | 81.5 | 78.3 | 20% | 11.5% | 43% | 63.6% | 70.5% | 53.6% | 43.5% | -12.5% (active) | 7.74% (active) | 49.3% | 101 | -12.5% (active) | 81.7 | 57.3% | 77.4% | 23.3% | 60.2% | 44.8% |
| FC(F)(F)c1ccc2c(Nc3cccc(C4CC(c5ccccc5)=NN4c4ccc(Cl)cc4)c3)ccnc2c1 (stereo not given) | 87.2 | 82.6 | 37.7% | 35.9% | 82.3% | 73.3% | 66.3% | 3.45% (active) | 4.86% (active) | -10.9% (active) | -19.5% (active) | 29.8% | 95.5 | 66.6% | 80.9 | 20.1% | 19.5% | 84.8% | 35.3% | 61.9% |
| CC(C)(C)c1nn(-c2ccccc2)c2c1COCN2Cc1ccc(Cl)cc1 | 94.1 | 98.8 | 96.7% | 85.2% | 117% | 89.1% | 85.1% | 64.5% | 68.1% | 47.2% | 10.9% | 107% | 90 | 77.2% | 92.6 | 117% | 104% | 86.2% | 94.8% | 73.6% |
| CCn1cc(C(=O)O)c(=O)c2cc(F)c(N3CCN(CC(=O)Nc4ccc(/C(C)=N/OC)cc4)CC3)cc21 | 109 | 95.5 | 101% | 79.9% | 101% | 103% | 92.9% | 105% | 96.4% | 82.6% | 105% | 92.3% | 101 | 103% | 85.1 | 94.6% | 97.6% | 94.7% | 97.8% | 70.3% |
| O=C1CCC23OC(c4ccccc4N12)C(O)C(O)C3O (stereo not given) | 94.7 | 107 | 103% | 86.9% | 89.1% | 109% | 104% | 101% | 98.3% | 112% | 103% | 99.3% | 110 | 105% | 117 | 98.2% | 96.3% | 105% | 101% | 110% |
| COc1ccc2nc(-c3ccc(Cl)cc3)cc(-c3nnc(SC/C(=N/O)c4ccccc4)o3)c2c1 | 61.3 | 72.8 | 17.5% | 89.7% | 75% | 47.5% | 63.5% | 54.1% | 52.5% | 7.97% (active) | 41.3% | 49.7% | 84.2 | 16.7% | 69.6 | 50.8% | 34% | 71.9% | 57.4% | 27% |
| CC(=O)Nc1nc2c(c(N)c1C#N)C(c1cccc(Cl)c1)C1=C(CCCC1=O)N2c1sc2c(c1C#N)CCCC2 (stereo not given) | 55.5 | 35.9 | 52.3% | 37.1% | 44.5% | 53.3% | 62.4% | 50.4% | 12.6% | 26% | 22% | 37% | 87.1 | 57.5% | 54.7 | 59.4% | 56.1% | 73.7% | 46.7% | 36.7% |
| COc1ccc([C@H]2[C@@H](F)C(=O)N2c2cc(OC)c(OC)c(OC)c2)cc1F | 58.8 | 72.2 | 33.3% | 43.2% | 64.4% | 32.7% | -5.5% (active) | 13.2% | 19.7% | 13.3% | 15.3% | 13.7% | 43.6 | 54.9% | 33.4 | 31.9% | -4.18% (active) | 25.5% | 8.4% (active) | 74.9% |
| COc1ccc(-c2cc(-c3nnc(SCC(=O)Nc4ccc(/C(C)=N\O)cc4)n3-c3ccccc3)c3cc(OC)ccc3n2)cc1 | 86.9 | 82.7 | 86.8% | 54.7% | 87.8% | 72.6% | 78.1% | 37.2% | 29.9% | 49.1% | 66.7% | 75.8% | 102 | 92.1% | 79.9 | 39.6% | 77.4% | 82.7% | 71.3% | 45.4% |
| Clc1ccc2c(NCCCNC3CCCCC3)ccnc2c1 | 107 | 66.2 | 97% | 83% | 111% | 116% | 98.9% | 67.7% | 6.38% (active) | 46.8% | 82% | 54.7% | 114 | 91.2% | 140 | 111% | 109% | 108% | 109% | 108% |
| C=C1C(=O)O[C@H]2[C@H]1CC/C(COC(=O)CCCCCCCC(=O)OC/C1=C/CC[C@@]3(C)O[C@H]3[C@H]3OC(=O)C(=C)[C@@H]3CC1)=C\CC[C@@]1(C)O[C@@H]21 | 59.9 | 18.5 | 4.85% (active) | -22.1% (active) | 3.41% (active) | -24.8% (active) | 109% | 5.92% (active) | 2.39% (active) | 0.728% (active) | 3.72% (active) | 1.92% (active) | 44.4 | 26.7% | 101 | -13.3% (active) | 2.34% (active) | 9.65% (active) | 28.6% | -30.2% (active) |

Reference: PubChem BioAssay (NCI)
